# Screens as filed in PubChem.
# Most compounds without a hit are left out; they make up all but 1.5% or so of the library.
# Polio RdRp inh = inhibitors of poliovirus RNA polymerase binding and polymerization. P03300. poliovirus polymerase elongation, fluorescence polarization; active compounds read low. 0.66% of 150,000 active. AID 588519. % elongation, % (compound at 16.7 µg/mL); in the data active = % elongation below about 90%
# AID504770 = E. coli YBA685 growth inhibition, screen for V. cholerae RctB inhibitors. E. coli YBA685 rctB-dependent plasmid, OD600 growth, 3 h; active compounds read low. z-score (concentration not given with the values). 0.27% of 130,000 active. AID 504770; in the data active = z-score below about -2, passing the limit was not always enough
# Mtb MbtI inh = inhibitors of Mycobacterium tuberculosis siderophore enzyme MbtI. purified MbtI enzyme, fluorescence intensity read-out. inhibition, % (test concentration not listed). P9WFX0. 0.89% of 100,000 active; in the data active = inhibition mostly above about 56%, no sharp cut-off; inactive = mostly below about 77%
# Target sequence (P9WFX0 whole entry, looked up): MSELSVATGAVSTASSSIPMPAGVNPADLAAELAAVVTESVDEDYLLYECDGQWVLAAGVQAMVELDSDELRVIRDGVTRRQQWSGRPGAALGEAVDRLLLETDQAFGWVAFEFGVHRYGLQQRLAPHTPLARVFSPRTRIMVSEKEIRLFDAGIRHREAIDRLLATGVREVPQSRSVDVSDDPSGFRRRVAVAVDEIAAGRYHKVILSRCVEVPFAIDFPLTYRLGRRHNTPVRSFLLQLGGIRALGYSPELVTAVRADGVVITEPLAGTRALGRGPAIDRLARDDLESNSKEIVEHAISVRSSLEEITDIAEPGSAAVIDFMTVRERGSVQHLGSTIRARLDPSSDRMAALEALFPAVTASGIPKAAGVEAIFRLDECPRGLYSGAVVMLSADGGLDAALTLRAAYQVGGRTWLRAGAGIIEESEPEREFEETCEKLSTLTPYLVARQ
# Mtb MenB inh = Mtb MenB enzyme inhibition; P9WNP5; MenB enzyme assay, absorbance read-out; inhibition, % (test concentration not listed); 0.43% of 100,000 active; in the data active = inhibition above about 21%, passing the limit was not always enough
# Active calls of the source: *; i = inactive; · = not tested or not shown; + = active, no number; ! = not confirmed by another sample.
SMILES,Polio RdRp inh,AID504770,Mtb MbtI inh,Mtb MenB inh
COC(=O)C1=C(N)OC2=C(C(=O)CCC2)C1c1ccc(OCc2ccccc2F)cc1 (stereo not given),103.0,-0.7,-13.5,-4.6
CCOc1ccc([C@@H]2[C@H](C(=O)O)c3ccccc3C(=O)N2Cc2ccccc2)c(O)c1,69.0*,0.3,2.6,9.3
CC1=NN(c2ccccc2)C(=O)/C1=C/c1ccc(-c2ccccc2)o1,99.0,0.85,1.1,7.2
CC(Sc1nnnn1-c1ccccc1)C(=O)Nc1nccs1 (stereo not given),·,-0.45,·,·
N#Cc1c(-c2ccc3c(c2)OCO3)cc(-c2ccc(F)cc2)nc1N,101.0,-1.05,74.9,-11.6
O=C(NCCN1CCOCC1)Nc1c[nH]c2ccccc12,106.0,-1,102.3,6.4
O=C(c1ccc(F)cc1)N1CCc2ccccc2C1,85.0*,-0.55,·,-16.0
CCOC(=O)/C(C#N)=C1\CC2CCC1(C)C2(C)C (stereo not given),98.0,0.35,83.8*,20.7
Cc1ccc(C(N)=S)c(=O)[nH]1,85.0*,-0.2,172.6,-54.9
CN1CCN(NC(=O)COc2ccc3c(c2)CCC3)CC1,101.0,0.75,0.0,-14.2
Nc1cccc(Cl)c1O,101.0,-0.15,57.0*,-7.4
CN(C)S(=O)(=O)c1cccc(-c2nnc3n2N=C(c2ccccc2)C(CC(=O)O)S3)c1 (stereo not given),75.0*,-0.6,99.2*,0.4
COc1cc(CNC(C)(C)C)ccc1OCC(=O)NC(C)(C)C,105.0,0.05,-25.9,-4.6
COC(=O)C1(C(C)C)NC(c2ccccc2OC)C2C(=O)N(C)C(=O)C21 (stereo not given),102.0,-0.65,-6.7,27.1*
CCC(C)n1c(=O)[nH][nH]c1=S (stereo not given),103.0,-0.4,51.3*,-7.5
Nc1nc(=Nc2ccccc2)ss1,95.0,-4.2*,·,-94.5
N#CSC(C#N)Cc1ccc(Cl)c(Cl)c1 (stereo not given),92.0,-4.15*,89.1*,·
O=C(Nc1ccc2c(c1)ncn2C1CCCCC1)c1cc2ccccc2o1,101.0,0.2,·,-15.1
CS(=O)(=O)CS(=O)(=O)NNc1ncc(C(F)(F)F)cc1Cl,104.0,-0.95,57.4*,-24.5
Cc1oc2cc(O)ccc2c(=O)c1Oc1ccc(-c2ccccc2)cc1,103.0,1.1,-92.7,·
CC(=O)Nc1sc2c(c1CN(C)C)CCCC2,107.0,-0.75,-5.7,-12.5
OC(COC(C(F)(F)F)C(F)(F)F)CN1CCN(Cc2ccc3c(c2)OCO3)CC1 (stereo not given),101.0,-0.05,-1.3,-6.5
CCn1c(N)c(C(=O)NCC2CCCO2)sc1=S (stereo not given),96.0,0.05,81.8*,-19.4
CCc1cccc(NC(=O)c2ccc(CN3C(=O)C(C)=C(c4ccc(OC)cc4)S3(=O)=O)cc2)c1,8.0*,·,·,·
Cc1ccc(-c2nn3c(Cn4cnc5ccccc54)nnc3s2)cc1C,95.0,0.2,115.1,11.2
SMILES,Polio RdRp inh,AID504770,Mtb MbtI inh,Mtb MenB inh
CC(C)CNC(=O)CCN1C(=O)c2ccccc2S1(=O)=O,103.0,-0.75,0.4,1.0
CCS(=O)(=O)c1ccc2oc(Nc3ccc(C(C)C)cc3)nc2c1,70.0*,0.6,65.5,-19.6
COC(=O)c1c(-c2cccs2)csc1NC(=O)c1ccc(Br)cc1,66.0*,·,·,·
Cn1c(=O)cc(OCC(=O)NC2CCN(Cc3ccccc3)CC2)c2ccccc21,101.0,1.2,-4.7,-3.3
COc1ccc(-c2nnc3n(Cc4ccccc4)c(=O)c4ccccc4n23)cc1,102.0,0.65,11.9,10.6
Clc1nc(Cl)nc(Nc2ccccc2)n1,87.0*,0.65,·,-2.6
COc1cc(/C=C/C(=O)N(Cc2nnc(-c3ccc(Cl)cc3)o2)C2CCCC2)cc(OC)c1OC,102.0,0,i,-30.9
CCCCC1C(=O)N(c2ccccc2)N(c2ccc(O)cc2)C1=O (stereo not given),101.0,0.35,84.0*!,-9.7
Cc1n[nH]c(C)c1SCC(=O)O,105.0,0.05,10.3,-13.0
COC(=O)C(O)(c1ccc(C)o1)C(F)(F)F (stereo not given),98.0,1.4,11.5,4.6
COc1cccc(CN(C)C(=O)c2ccc3c(c2)NC(=O)CS3)c1,99.0,-0.95,2.0,-9.2
CC(C)CCN1C(=O)C(O)(CC(=O)c2cccc(C(F)(F)F)c2)c2ccccc21 (stereo not given),100.0,-1.1,-9.9,·
CCN(CC)S(=O)(=O)c1ccc(C(=O)NCCc2cc3ccc(OC)cc3[nH]c2=O)cc1,100.0,1.6,4.3,16.8
CC(C)n1c(=S)[nH]c2c1c(=O)[nH]c(=O)n2C,101.0,-0.3,101.6*!,0.3
O=S(=O)(Nc1ccc(Cl)cc1)c1ccc2oc(=S)[nH]c2c1,91.0,0.75,89.9*,-47.5
CC(C)(C)NC(=O)Cc1ccccc1,102.0,-0.6,-15.8,38.4*
CC1Cc2scc[n+]2-c2ccccc2N1C=O (stereo not given),105.0,-0.55,·,99.8*
CC1CCC(C#N)(N(C)C(=O)COC(=O)c2ccc(CSc3ncn[nH]3)cc2)CC1 (stereo not given),·,-0.9,5.1,-34.1
N#CS/C=C/C(=O)c1ccccc1,96.0,-2.7*,100.0*,-50.5
CCOc1cc(CNc2ncn[nH]2)ccc1OCC(=O)NC(C)(C)C,101.0,-2.45*,-9.6,-11.9
COc1cc(NC(=O)Cn2cnc3ccc(S(=O)(=O)N4CCC(C)CC4)cc3c2=O)cc(OC)c1OC,103.0,-0.95,-7.7,-2.8
COc1ccc(C(=O)n2c(=S)nc3cc(C)ccn32)cc1,79.0*,1.95,·,-16.0
N#Cc1ccc(Oc2ccc(Cl)cc2Cl)cc1,·,-0.1,·,·
O=C(Cn1nnc(-c2ccncc2)n1)N(C1CCCCC1)C1CCCCC1,104.0,-1.05,-0.2,+
O=C(NC(=O)C1CCCCC1)Nc1ccc(Cl)cc1,103.0,1.75,23.4,10.1
SMILES,Polio RdRp inh,AID504770,Mtb MbtI inh,Mtb MenB inh
CCN1C(=O)/C(=C\c2ccc(-c3ccc(Cl)c(C(=O)O)c3)o2)SC1=S,75.0,-1.15,66.6*,-159.4
COc1ccc(Cl)cc1NC(=O)c1sc(=S)n(C)c1N,72.0*,-0.35,87.7*,-23.9
CCOC(=O)c1c(Nc2ccc(OC)c(Cl)c2)n[nH]c1C,98.0,3,87.8*,-56.4
Cc1nc2nc(C(F)(F)F)[nH]c2cc1Br,104.0,0.4,69.8*,-32.3
CC(=O)Nc1scc(C)c1-c1nc2ccccc2s1,·,-0.85,·,·
CCN(CC)CC(=O)N1CCCC1=O,100.0,-0.25,-0.3,42.6*
Cc1ccc(C)c2[nH]c(=O)c(C3NC(=O)c4ccccc4N3)cc12 (stereo not given),101.0,-0.15,-28.6,41.6*
CN(Cc1ccc(Cl)c(Cl)c1)Cn1nnc2ccccc21,103.0,0.4,-13.3,-15.8
O=C(CCCN1C(=O)c2ccccc2C1=O)NC1=NCCS1,100.0,-0.5,1.6,-17.2
O=c1[nH]c2ccc(S(=O)(=O)Nc3ccc(O)cc3)cc2[nH]1,104.0,-0.4,-6.0,6.5
Cc1ccc2oc(=O)n(CC(=O)C(C)(C)C)c2c1,·,-2.1*,·,·
Oc1ccc(C(=S)N2CCN(Cc3ccccc3)CC2)cc1,98.0,-0.4,93.9*,-14.8
CN(Cc1ccccc1)C(=O)COc1ccc(S(=O)(=O)N2CCCC2)cc1,100.0,0.2,-3.3,40.5*
COCCN(Cc1ccccc1)C(=O)c1ccc2c(c1)NC(=O)CS2,93.0,0.1,62.9*,-47.5
O=C(O)C1Nc2c(I)cccc2C2C=CCC12 (stereo not given),93.0,-0.7,102.8*,-16.8
CCOC(=O)c1cc(C#N)c(Sc2nnc(SCC3CC3)s2)nc1C(F)(F)F,·,-0.6,·,·
O=S1(=O)CCC(NC(=S)S)C1 (stereo not given),101.0,-1.55,95.6*,·
CC(=O)N1CCN(c2ccc(N)cc2)CC1,103.0,1.85,·,29.8*
O=C(c1ccc2c(Cl)c3c(nc2c1)CCCC3)N1CCCCCC1,102.0,-0.45,2.8,2.0
